Assay results: the supplement of paper PMC4466140

biological target: AgAbp1; experiment: SPOT peptide array binding signal intensity (averaged, normalized) (arbitrary units (background-subtracted, floor 0; scale differs between SH3 domains)); higher = stronger binding of the SH3 domain to the peptide
Description: (§1)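 GST-tagged SH3 domains from S. cerevisiae (Sc), A. gossypii (Ag), C. albicans (Ca) and S. pombe (Sp) were incubated at 10 ug/ml overnight at 4 C on cellulose SPOT membranes carrying 292 synthetic 15-mer peptides mined from the S. cerevisiae proteome (cysteines replaced by serines). Binding was detected with anti-GST antibody, HRP secondary and chemiluminescence, quantified with Genespotter, and reported as normalized spot intensities averaged over biological replicates.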

Binder | SPOT peptide array binding signal intensity
AERNYAPRLPRRETS | 20
NRPAIRIPSLKKPAL | 20

biological target: AgBbc1; experiment: as above
Description: as §1

Binder | SPOT peptide array binding signal intensity
AERNYAPRLPRRETS | 69.8
NRPAIRIPSLKKPAL | 12.5

biological target: AgBem1-D1; experiment: as above
Description: as §1

Binder | SPOT peptide array binding signal intensity
AERNYAPRLPRRETS | 44.8
NRPAIRIPSLKKPAL | 54.5

biological target: AgBzz1-D1; experiment: as above
Description: as §1

Binder | SPOT peptide array binding signal intensity
AERNYAPRLPRRETS | 77
NRPAIRIPSLKKPAL | 16

biological target: AgBzz1-D2; experiment: as above
Description: as §1

Binder | SPOT peptide array binding signal intensity
AERNYAPRLPRRETS | 128
NRPAIRIPSLKKPAL | 7

biological target: AgCyk3; experiment: as above
Description: as §1

Binder | SPOT peptide array binding signal intensity
AERNYAPRLPRRETS | 1
NRPAIRIPSLKKPAL | 2

biological target: AgFus1; experiment: as above
Description: as §1

Binder | SPOT peptide array binding signal intensity
AERNYAPRLPRRETS | 3.25
NRPAIRIPSLKKPAL | 226

biological target: AgHof1; experiment: as above
Description: as §1

Binder | SPOT peptide array binding signal intensity
AERNYAPRLPRRETS | 124
NRPAIRIPSLKKPAL | 111

biological target: AgHse1; experiment: as above
Description: as §1

Binder | SPOT peptide array binding signal intensity
AERNYAPRLPRRETS | 87.5
NRPAIRIPSLKKPAL | 800

biological target: AgLsb1; experiment: as above
Description: as §1

Binder | SPOT peptide array binding signal intensity
AERNYAPRLPRRETS | 289
NRPAIRIPSLKKPAL | 361

biological target: AgLsb4; experiment: as above
Description: as §1

Binder | SPOT peptide array binding signal intensity
AERNYAPRLPRRETS | 3440
NRPAIRIPSLKKPAL | 18.5

biological target: AgMyo5; experiment: as above
Description: as §1

Binder | SPOT peptide array binding signal intensity
AERNYAPRLPRRETS | ≤ 0
NRPAIRIPSLKKPAL | 0.5

biological target: AgNbp2; experiment: as above
Description: as §1

Binder | SPOT peptide array binding signal intensity
AERNYAPRLPRRETS | 128
NRPAIRIPSLKKPAL | 114

biological target: AgRvs167; experiment: as above
Description: as §1

Binder | SPOT peptide array binding signal intensity
AERNYAPRLPRRETS | 340
NRPAIRIPSLKKPAL | 1.33

biological target: AgSho1; experiment: as above
Description: as §1

Binder | SPOT peptide array binding signal intensity
AERNYAPRLPRRETS | ≤ 0
NRPAIRIPSLKKPAL | 21.5

biological target: AgSla1-D1-D2; experiment: as above
Description: as §1

Binder | SPOT peptide array binding signal intensity
AERNYAPRLPRRETS | 1.5
NRPAIRIPSLKKPAL | 24

biological target: AgSla1-D3; experiment: as above
Description: as §1

Binder | SPOT peptide array binding signal intensity
AERNYAPRLPRRETS | ≤ 0
NRPAIRIPSLKKPAL | 5.5

biological target: CaAbp1-D1; experiment: as above
Description: as §1

Binder | SPOT peptide array binding signal intensity
AERNYAPRLPRRETS | 84
NRPAIRIPSLKKPAL | 191

biological target: CaAbp1-D2; experiment: as above
Description: as §1

Binder | SPOT peptide array binding signal intensity
AERNYAPRLPRRETS | 61
NRPAIRIPSLKKPAL | 44

biological target: CaBbc1; experiment: as above
Description: as §1

Binder | SPOT peptide array binding signal intensity
AERNYAPRLPRRETS | 454
NRPAIRIPSLKKPAL | 122

biological target: CaBem1-D1; experiment: as above
Description: as §1

Binder | SPOT peptide array binding signal intensity
AERNYAPRLPRRETS | 25.5
NRPAIRIPSLKKPAL | 41

biological target: CaBzz1-D1; experiment: as above
Description: as §1

Binder | SPOT peptide array binding signal intensity
AERNYAPRLPRRETS | 171
NRPAIRIPSLKKPAL | 25.5

biological target: CaBzz1-D2; experiment: as above
Description: as §1

Binder | SPOT peptide array binding signal intensity
AERNYAPRLPRRETS | 62.6
NRPAIRIPSLKKPAL | 21.8

biological target: CaCyk3; experiment: as above
Description: as §1

Binder | SPOT peptide array binding signal intensity
AERNYAPRLPRRETS | 9
NRPAIRIPSLKKPAL | 7

biological target: CaFus1; experiment: as above
Description: as §1

Binder | SPOT peptide array binding signal intensity
AERNYAPRLPRRETS | 23.8
NRPAIRIPSLKKPAL | 765

biological target: CaHof1; experiment: as above
Description: as §1

Binder | SPOT peptide array binding signal intensity
AERNYAPRLPRRETS | 7.5
NRPAIRIPSLKKPAL | ≤ 0

biological target: CaHse1; experiment: as above
Description: as §1

Binder | SPOT peptide array binding signal intensity
AERNYAPRLPRRETS | 222
NRPAIRIPSLKKPAL | 27

biological target: CaLsb1; experiment: as above
Description: as §1

Binder | SPOT peptide array binding signal intensity
AERNYAPRLPRRETS | 4.75
NRPAIRIPSLKKPAL | 2.5

biological target: CaLsb4; experiment: as above
Description: as §1

Binder | SPOT peptide array binding signal intensity
AERNYAPRLPRRETS | 4670
NRPAIRIPSLKKPAL | 10.5

biological target: CaMyo5; experiment: as above
Description: as §1

Binder | SPOT peptide array binding signal intensity
AERNYAPRLPRRETS | 5.5
NRPAIRIPSLKKPAL | 2.75

biological target: CaNbp2; experiment: as above
Description: as §1

Binder | SPOT peptide array binding signal intensity
AERNYAPRLPRRETS | 52.5

biological target: CaRvs167; experiment: as above
Description: as §1

Binder | SPOT peptide array binding signal intensity
AERNYAPRLPRRETS | 1200

biological target: CaRvs167-3; experiment: as above
Description: as §1

Binder | SPOT peptide array binding signal intensity
AERNYAPRLPRRETS | ≤ 0

biological target: CaSho1; experiment: as above
Description: as §1

Binder | SPOT peptide array binding signal intensity
AERNYAPRLPRRETS | 22.5

biological target: CaSla1-D1-D2; experiment: as above
Description: as §1

Binder | SPOT peptide array binding signal intensity
AERNYAPRLPRRETS | 19

biological target: CaSla1-D3; experiment: as above
Description: as §1

Binder | SPOT peptide array binding signal intensity
AERNYAPRLPRRETS | 0.75

biological target: ScAbp1; experiment: as above
Description: as §1

Binder | SPOT peptide array binding signal intensity
AERNYAPRLPRRETS | 27.8

biological target: ScBbc1; experiment: as above
Description: as §1

Binder | SPOT peptide array binding signal intensity
AERNYAPRLPRRETS | 22.4

biological target: ScBem1-D1; experiment: as above
Description: as §1

Binder | SPOT peptide array binding signal intensity
AERNYAPRLPRRETS | 6

biological target: ScBzz1-D1; experiment: as above
Description: as §1

Binder | SPOT peptide array binding signal intensity
AERNYAPRLPRRETS | 56.8

biological target: ScBzz1-D2; experiment: as above
Description: as §1

Binder | SPOT peptide array binding signal intensity
AERNYAPRLPRRETS | 73.8

biological target: ScCyk3; experiment: as above
Description: as §1

Binder | SPOT peptide array binding signal intensity
AERNYAPRLPRRETS | 2.25

biological target: ScFus1; experiment: as above
Description: as §1

Binder | SPOT peptide array binding signal intensity
AERNYAPRLPRRETS | ≤ 0

biological target: ScHof1; experiment: as above
Description: as §1

Binder | SPOT peptide array binding signal intensity
AERNYAPRLPRRETS | 17.1

biological target: ScHse1; experiment: as above
Description: as §1

Binder | SPOT peptide array binding signal intensity
AERNYAPRLPRRETS | 42

biological target: ScLsb1; experiment: as above
Description: as §1

Binder | SPOT peptide array binding signal intensity
AERNYAPRLPRRETS | 184

biological target: ScLsb2; experiment: as above
Description: as §1

Binder | SPOT peptide array binding signal intensity
AERNYAPRLPRRETS | 158

biological target: ScLsb3; experiment: as above
Description: as §1

Binder | SPOT peptide array binding signal intensity
AERNYAPRLPRRETS | 6160

biological target: ScLsb4; experiment: as above
Description: as §1

Binder | SPOT peptide array binding signal intensity
AERNYAPRLPRRETS | 3130

biological target: ScMyo3; experiment: as above
Description: as §1

Binder | SPOT peptide array binding signal intensity
AERNYAPRLPRRETS | 0.75

biological target: ScMyo5; experiment: as above
Description: as §1

Binder | SPOT peptide array binding signal intensity
AERNYAPRLPRRETS | ≤ 0

biological target: ScNbp2; experiment: as above
Description: as §1

Binder | SPOT peptide array binding signal intensity
AERNYAPRLPRRETS | 283

biological target: ScPex13; experiment: as above
Description: as §1

Binder | SPOT peptide array binding signal intensity
AERNYAPRLPRRETS | 252

biological target: ScRvs167; experiment: as above
Description: as §1

Binder | SPOT peptide array binding signal intensity
AERNYAPRLPRRETS | 2200

biological target: ScSho1; experiment: as above
Description: as §1

Binder | SPOT peptide array binding signal intensity
AERNYAPRLPRRETS | 268

biological target: ScSla1-D1-D2; experiment: as above
Description: as §1

Binder | SPOT peptide array binding signal intensity
AERNYAPRLPRRETS | 206

biological target: ScSla1-D3; experiment: as above
Description: as §1

Binder | SPOT peptide array binding signal intensity
AERNYAPRLPRRETS | 13

biological target: SpAbp1-D1; experiment: as above
Description: as §1

Binder | SPOT peptide array binding signal intensity
AERNYAPRLPRRETS | 50.5

biological target: SpBbc1; experiment: as above
Description: as §1

Binder | SPOT peptide array binding signal intensity
AERNYAPRLPRRETS | 7.25

biological target: SpBzz1-D1; experiment: as above
Description: as §1

Binder | SPOT peptide array binding signal intensity
AERNYAPRLPRRETS | 332

biological target: SpBzz1-D2; experiment: as above
Description: as §1

Binder | SPOT peptide array binding signal intensity
AERNYAPRLPRRETS | 4.5

biological target: SpCyk3; experiment: as above
Description: as §1

Binder | SPOT peptide array binding signal intensity
AERNYAPRLPRRETS | 2

biological target: SpHof1; experiment: as above
Description: as §1

Binder | SPOT peptide array binding signal intensity
AERNYAPRLPRRETS | 49.2

biological target: SpHof1-2; experiment: as above
Description: as §1

Binder | SPOT peptide array binding signal intensity
AERNYAPRLPRRETS | 10.2

biological target: SpHof1-3; experiment: as above
Description: as §1

Binder | SPOT peptide array binding signal intensity
AERNYAPRLPRRETS | 197

biological target: SpHse1; experiment: as above
Description: as §1

Binder | SPOT peptide array binding signal intensity
AERNYAPRLPRRETS | 85.5

biological target: SpLsb1; experiment: as above
Description: as §1

Binder | SPOT peptide array binding signal intensity
AERNYAPRLPRRETS | 177

biological target: SpLsb4; experiment: as above
Description: as §1

Binder | SPOT peptide array binding signal intensity
AERNYAPRLPRRETS | 3100

biological target: SpMyo1; experiment: as above
Description: as §1

Binder | SPOT peptide array binding signal intensity
AERNYAPRLPRRETS | 11.5

biological target: SpNbp2; experiment: as above
Description: as §1

Binder | SPOT peptide array binding signal intensity
AERNYAPRLPRRETS | ≤ 0

biological target: SpPex13; experiment: as above
Description: as §1

Binder | SPOT peptide array binding signal intensity
AERNYAPRLPRRETS | 3.5

biological target: SpRvs167; experiment: as above
Description: as §1

Binder | SPOT peptide array binding signal intensity
AERNYAPRLPRRETS | 1930

biological target: SpSla1-D1-D2; experiment: as above
Description: as §1

Binder | SPOT peptide array binding signal intensity
AERNYAPRLPRRETS | ≤ 0

biological target: SpSla1-D3; experiment: as above
Description: as §1

Binder | SPOT peptide array binding signal intensity
AERNYAPRLPRRETS | ≤ 0
